Screens: PubChem BioAssay, several laboratories
Her2 expr inh: inhibitors of Her2 protein expression, primary screen, SKBR-3 cells, AlphaScreen, 66K library. Receptor tyrosine-protein kinase erbB-2 (Homo sapiens), P04626. SKBR-3 HER2 protein level, 18-24 h; active compounds read low. HER2 level % of control, % at 10 µM. hit rate 0.69% among 65,000. AID 645, 2007;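 active = HER2 level under 5% of the carrier-only control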;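 note: lower value means stronger loss of Her2 protein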
Jurkat viability: cytotoxicity toward Jurkat T cells, primary screen, cytotoxicity control, cell-based, Jurkat E6.1, 60K MLSMR library | hit rate 1.2% among 56,000 | Jurkat E6.1 viability, ATP luminescence, 48 h | AID 463, 2006 | inhibition, % at 4 µM;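 active = inhibition above the mean inhibition of all tested compounds plus 3 SD, cut at about 28% in these data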
SK-BR-3 tox 24h: SK-BR-3 proliferation inhibitors, primary screen, cell-based, human, 24 h; SK-BR-3 viability, CellTiter-Glo ATP luminescence; active compounds read low; viability, % at 10 µM; hit rate 0.47% among 41,000;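 active = viability at or below the median of all test compounds minus 3 SD, in both replicates if run twice, cut at about 45% in these data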
Of the large screens only hits and unclear results are named; the others gave an inactive call. An excerpt weighted towards active compounds, which were near 2% of everything screened.

COc1cccc2sc(Nc3nnc(-c4ccccc4Cl)o3)nc12	Jurkat viability 67 (no result: SK-BR-3 tox 24h)
COC(=O)Nc1ccc(S(=O)(=O)N2c3ccccc3CCC2C)cc1 (configuration not stated)	Jurkat viability 92 (no result: SK-BR-3 tox 24h)
O=C1C2CCCN2C(c2ccc(Cl)cc2)N1c1nccs1 (configuration not stated)	none
CCn1ncc(C2=NOC(C(=O)Nc3cccnc3)C2)c1C (configuration not stated)	none (no result: SK-BR-3 tox 24h)
O=C(Nc1nnc(-c2ccccc2Cl)o1)c1ccco1	none
CC(C)(C)CC(=O)Nc1nnc(-c2cccs2)s1	none
COc1ccc(C(O)C(CN2CCOCC2)c2ccccc2)cc1F (configuration not stated)	none
CS(=O)(=O)n1nc(OC(=O)c2cccc3ccccc23)cc1N	SK-BR-3 tox 24h 42
O=C(CSc1nc2ccccc2c(=O)[nH]1)N1CCOCC1	SK-BR-3 tox 24h 24
C/C=C/COC(=O)c1[nH]c2c(c1C)C(=O)CC(c1ccc(N(C)C)cc1)C2 (configuration not stated)	none (no result: SK-BR-3 tox 24h)
CN(Cc1cccs1)S(=O)(=O)c1cccs1	none (no result: SK-BR-3 tox 24h)
COc1ccccc1-c1noc(CCC(=O)Nc2cc(C(F)(F)F)ccc2Cl)n1	none
COc1ccc(COC(=O)C2=C(C)NC(=O)NC2c2ccc(O)c(OC)c2)cc1 (configuration not stated)	none
COC(=O)c1[nH]c2c(c1C)C(=O)CC(c1ccccc1)C2 (configuration not stated)	Jurkat viability 98
CC1=C(C(=O)OCc2ccc3c(c2)OCO3)C(c2ccc(Cl)cc2)NC(=O)N1 (configuration not stated)	Jurkat viability 78
Cc1ccc(SCCNC(=O)CN2C(=O)c3ccccc3S2(=O)=O)cc1	none (no result: Jurkat viability)
Cn1c(CSc2ncccn2)nnc1SCC(=O)N1CCCc2ccccc21	SK-BR-3 tox 24h 24
CCN1CC=C2C(C1)C(c1ccc(Cl)s1)C(C#N)=C(N)C2(C#N)C#N (configuration not stated)	none (no result: SK-BR-3 tox 24h)
CC(C)CNC(=O)C1CCN(c2ccc(S(=O)(=O)N3CCOCC3)cc2Cl)CC1	none
CCOC(=O)c1ccc2nc(NC(=O)C(C)C)sc2c1	none (no result: SK-BR-3 tox 24h)
Cc1noc(C)c1CSc1nnc2n(-c3ccccc3)c(=O)c3ccccc3n12	none (no result: SK-BR-3 tox 24h)
COc1ccc(-c2nnc(NC(=O)c3ccc(S(=O)(=O)N4CCCc5ccccc54)cc3)o2)cc1	none
COC(=O)c1[nH]c2ccc(C)cc2c1NS(=O)(=O)c1ccc(F)cc1	SK-BR-3 tox 24h 38
O=C(NC1CC1)c1cc2c(s1)-c1ccccc1OC2	Jurkat viability 38 (no result: SK-BR-3 tox 24h)
CCNc1nc(C)cc(COC)c1C#N	none
COC(=O)c1[nH]c2ccc(C)cc2c1NS(=O)(=O)c1ccc(F)c(C)c1	none
O=S(=O)(Nc1nc2ccccc2nc1NCc1ccco1)c1ccc(Cl)cc1	none
Cc1c(C(=O)OCC(C)C)[nH]c2c1C(=O)CC(c1ccco1)C2 (configuration not stated)	Jurkat viability 99 (no result: SK-BR-3 tox 24h)
CCOc1ccccc1C1CC(c2ccc(F)cc2)Nc2nc(N)nn21 (configuration not stated)	none (no result: SK-BR-3 tox 24h)
CCC(C)OC(=O)c1[nH]c2c(c1C)C(=O)CC(c1ccc(N(C)C)cc1)C2 (configuration not stated)	none (no result: Her2 expr inh, SK-BR-3 tox 24h)
Cc1cc(N2C(=O)C3C4C=CC(C4)C3C2=O)ccc1Br (configuration not stated)	none
Cc1c(C(=O)OC2CCCC2)[nH]c2c1C(=O)CC(c1ccco1)C2 (configuration not stated)	Jurkat viability 100 (no result: SK-BR-3 tox 24h)
COC(=O)Nc1ccc(S(=O)(=O)N2CCCCCC2)cc1	none
CCc1nnc(SCC(=O)N2CCCc3ccccc32)nc1CC	none (no result: SK-BR-3 tox 24h)
Cc1onc(-c2ccccc2)c1C(=O)Nc1ccccc1N1CCOCC1	none (no result: SK-BR-3 tox 24h)
Oc1ccc(N=Cc2ccc(-c3cccs3)s2)cc1	Her2 expr inh -22 (no result: SK-BR-3 tox 24h)
COc1cc(NS(=O)(=O)c2ccc(OC)c(C)c2C)c(OC)cc1Cl	Jurkat viability 79
CCC(C)(C)NC(=O)C(OC(=O)c1cc2sccc2n1C)c1ccc(OC)cc1 (configuration not stated)	none
O=S(=O)(Nc1ccc(-c2nc3cccnc3s2)cc1)c1cccs1	none (no result: SK-BR-3 tox 24h)
CCN1CCN(Cc2nc3c(c(=O)n(C)c(=O)n3C)n2Cc2ccc(Cl)cc2Cl)CC1	none (no result: SK-BR-3 tox 24h)
COC(=O)c1ccc(C)c(NS(=O)(=O)c2ccc(OC)cc2)c1	none (no result: Her2 expr inh, Jurkat viability)
CCCOc1ccc2ccccc2c1/C=N/n1c(C)nnc1-n1nc(C)cc1C	Jurkat viability 82
COc1ccccc1CNc1nc2nc(C)cc(=O)n2[nH]1	none
CCOC(=O)c1ccc(N=c2sc(C(=O)OC)cc(=O)n2CCCN2CCOCC2)cc1	none (no result: SK-BR-3 tox 24h)
O=C1CSC(=Nc2cc(Cl)ccc2Cl)N1	none
CC(C)NC(=O)CCCc1ccccc1	none
O=C(NCCc1ccccc1)C1CCCN(S(=O)(=O)c2cccc3nsnc23)C1 (configuration not stated)	none
CC1(C)C(=O)OC(c2cccs2)C(C)(C)C1=O (configuration not stated)	none
CC(C)c1cc(C(=O)Nc2cccc(Cl)c2)no1	none
O=C(Nc1nc2n(n1)C(c1ccccc1)C=C(c1ccccc1)N2)c1ccco1 (configuration not stated)	Her2 expr inh -23 (no result: SK-BR-3 tox 24h)
Cc1cc(N2CCN(C/C=C/c3ccccc3)CC2)n2ncnc2n1	Jurkat viability 37
Cc1nc(CSc2nc3[nH]ncc3c(=O)n2-c2ccccc2)cs1	none (no result: SK-BR-3 tox 24h)
CC(C)c1ccccc1OCCCCCNCCO	none (no result: SK-BR-3 tox 24h)
O=C(NCC(=O)N(CCc1ccccc1)C(C(=O)NC1CCCCC1)c1ccncc1)c1ccco1 (configuration not stated)	none
CCOC(=O)NC1(NC2CCCCC2)Oc2ccccc2O1	none (no result: SK-BR-3 tox 24h)
CSCCC(NC(=O)COc1ccccc1)C(=O)N1CCN(c2ccccc2F)CC1 (configuration not stated)	none (no result: SK-BR-3 tox 24h)
CCn1c(SCC(=O)Nc2ccc(NC(=O)c3ccco3)c(OC)c2)nc2ccccc2c1=O	none (no result: SK-BR-3 tox 24h)
Cc1ccccc1-n1c(Cn2c(=O)sc3ccccc32)nnc1SCC(=O)NCC1CCCO1 (configuration not stated)	none (no result: SK-BR-3 tox 24h)
CC(C)C(c1nnnn1C(C)(C)C)N1CCN(c2cccc(Cl)c2)CC1 (configuration not stated)	none
N#CC(C#N)=c1ccc2c(c1)NC1(CCCCC1)N=2	Her2 expr inh -26, Jurkat viability 42
CCCCCCC(=O)c1c(C)[nH]c(C(=O)OCC)c1C	none (no result: SK-BR-3 tox 24h)
CCOCCCNC(=O)C(c1ccc(OC)cc1)N(Cc1ccc2c(c1)OCO2)C(=O)CNC(C)=O (configuration not stated)	Her2 expr inh -22 (no result: Jurkat viability)
CCN(CC)C(=O)CSc1ncnc2c1nnn2-c1ccc(OC)cc1	none (no result: SK-BR-3 tox 24h)
CC(=O)Nc1ccc(S(=O)(=O)N2CCCc3ccccc32)cc1	Jurkat viability 82
